Data reported in publication PMC7819943, “Rice protein-binding microarrays: a tool to detect cis-acting elements near promoter regions in rice”.
The full ranking holds about 68,000 sequences; the median of “fluorescence intensity (a.u.)” is about 9,100, and the highest 2% start at about 16,000. The sample as a whole holds a higher share of the highest values than the screen did.

The sequences below were run against OsWRKY34 (Oryza sativa, UniProt Q0JBA9 1-250) (assay: protein-binding microarray (RPBM); PBS, 2% BSA, 51.3 ng/ul salmon testes DNA, 50 uM zinc acetate, 200 nM TF, 25 C, 1 h; high values mean tight binding). Details: protein: recombinant; tags: N-terminal polyhistidine and DsRed monomer fusion (pET32a); label: CyDye5-dUTP incorporated in the synthesized complementary strand; 3' TTTTT single-stranded linker to array surface; dsDNA, one strand shown.
Chain of OsWRKY34 (Q0JBA9 entry or part of it): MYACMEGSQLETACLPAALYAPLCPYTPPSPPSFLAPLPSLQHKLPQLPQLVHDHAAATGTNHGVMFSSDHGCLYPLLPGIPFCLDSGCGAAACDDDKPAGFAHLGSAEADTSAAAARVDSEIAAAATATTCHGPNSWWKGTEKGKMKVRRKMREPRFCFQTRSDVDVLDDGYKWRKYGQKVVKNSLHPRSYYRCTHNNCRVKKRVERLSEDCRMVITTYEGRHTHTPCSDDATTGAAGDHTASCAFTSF
Procedure, shortened: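 Ni–NTA purification followed expression in E. coli BL21-CodonPlus of transcription factors fused N-terminally to a polyhistidine tag and DsRed. At 200 nM in PBS with 2% BSA, salmon testes DNA and 50 µM zinc acetate, the protein was incubated for 1 h at 25 °C with a custom Agilent array that had been primer-extended with Cy5-dUTP and blocked with 2% BSA. After washing, the array was read on an Axon 4000B scanner. The binding signal is per-feature fluorescence intensity in arbitrary units.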

Sequence	binding signal
CGCGCCCACCAGTCCACTCACGCGGTCACTCTCCTCCAGTCGGAGTCACCTAGTGCAG	8140 fluorescence intensity (a.u.)
CACACAGCATCGTTTGGATTAATCACCGAACCGATCGACCCGGAGTCACCTAGTGCAG	8400 fluorescence intensity (a.u.)
AACTTTCTCCCACCGGCCACCGCGCGTCTCTTGCCACGACCGGAGTCACCTAGTGCAG	12200 fluorescence intensity (a.u.)
GGGGAGGAGGAGGAGGAGGGTAGGGATGGGGAAGAGGAGTCGGAGTCACCTAGTGCAG	8020 fluorescence intensity (a.u.)
GAGGCCGGGGTCGGGGCGAGCGAGGCGAGAGGGGAGGAGGCGGAGTCACCTAGTGCAG	8910 fluorescence intensity (a.u.)
CGGCTCGCTCAACCATACCACCTTTTCAAATTCATTTTTCCGGAGTCACCTAGTGCAG	11600 fluorescence intensity (a.u.)
TGTATAGTTTAGGGGTGAAGATTTCTGGTTTTGTGGTTAACGGAGTCACCTAGTGCAG	11500 fluorescence intensity (a.u.)
ATTGTATTCCTACTTGGACTCTTATTTTCTTTTCTAATTTCGGAGTCACCTAGTGCAG	10300 fluorescence intensity (a.u.)
GGGATATATCCTTTGACCGGTCAAACCTCGCGACTTCTTCCGGAGTCACCTAGTGCAG	18800 fluorescence intensity (a.u.)
GGCGCTTTATTCAATTGGTCCGCTCTCGGTCTCCTGCACGCGGAGTCACCTAGTGCAG	8270 fluorescence intensity (a.u.)
GAGGAGGTTGGGTTCTTGATCGGTGTCGGATTTTTGGTTGCGGAGTCACCTAGTGCAG	10800 fluorescence intensity (a.u.)
GGATTTTAAGTTTTTACTTGCACTGTTTGACCATTCGTCTCGGAGTCACCTAGTGCAG	9200 fluorescence intensity (a.u.)
GCCCTTCCTCTCCTCACTCACACTGCCCTGTTCATCTCTTCGGAGTCACCTAGTGCAG	8540 fluorescence intensity (a.u.)
ATTTGTATTTGTTTTTTGTTTGTTAGTATTAGGGTGCTTTCGGAGTCACCTAGTGCAG	9720 fluorescence intensity (a.u.)
CGTTGGAAAGCTACTGTTTTGACCCGTTCACACCACTACGCGGAGTCACCTAGTGCAG	9680 fluorescence intensity (a.u.)
TCTGCGCTCCCGCATGCCGGCCGCTGAATCATCGTCAATCCGGAGTCACCTAGTGCAG	9000 fluorescence intensity (a.u.)
GGCTCGCGGAGGGCGGGGCTGGGATGGTGGCGGATGGGAGCGGAGTCACCTAGTGCAG	10800 fluorescence intensity (a.u.)
GGAGGGTGCGACAGCCCAATGTATCACTTGCGTTTGTATCCGGAGTCACCTAGTGCAG	8230 fluorescence intensity (a.u.)
CTTTCCATGGTTTTTGCTCCCGCAGCCCGGGCCACTGCCCCGGAGTCACCTAGTGCAG	11600 fluorescence intensity (a.u.)
TGTGCGCGTGTTGTTTTTTTGGCTTCTTTTTCGCTTGCCACGGAGTCACCTAGTGCAG	11400 fluorescence intensity (a.u.)
GTGTTTTTTCTTCATTTGTCCCGTAATAAATTTATTTTTTCGGAGTCACCTAGTGCAG	12500 fluorescence intensity (a.u.)

Sequence	binding signal
ACTCTCTCCGTCCTTAAATATTTGACGCCGTTGACTTTTTCGGAGTCACCTAGTGCAG	30600 fluorescence intensity (a.u.)
TCATATTGTACCTTCCACTTTTATTCTTTTAAAGCCTATACGGAGTCACCTAGTGCAG	9560 fluorescence intensity (a.u.)
GAGGTAGTGGTTTAGAGGAGGAGGCGGAGAAGAGGAGGGACGGAGTCACCTAGTGCAG	9020 fluorescence intensity (a.u.)
TGAGGGCTGCTGTGCTATTCTTCCTGGACATCTCTGGGTCCGGAGTCACCTAGTGCAG	8650 fluorescence intensity (a.u.)
ATTGAGCGATTTTCGGTATTTCACGATGGGTTATATTTTACGGAGTCACCTAGTGCAG	8720 fluorescence intensity (a.u.)
TTCATAGCCGCCGCATCTCCTTCTCTTCGACTTTTCTCCTCGGAGTCACCTAGTGCAG	9080 fluorescence intensity (a.u.)
CATCCCAATTTTCTGGCCACACTTGCATCCCTCTGCCGCCCGGAGTCACCTAGTGCAG	10800 fluorescence intensity (a.u.)
CTTTTCCATTTCCATGCATTCTTTGATCATCAAGTGATCACGGAGTCACCTAGTGCAG	12100 fluorescence intensity (a.u.)
ACCATGTTGACTTTTTGCACATTTATAGAATCTTTTGGTACGGAGTCACCTAGTGCAG	21800 fluorescence intensity (a.u.)
CGGGCGGGGCGGGGCGGGTTCGCTCGTCGGATGTGTGGATCGGAGTCACCTAGTGCAG	23900 fluorescence intensity (a.u.)
GGATGAGGAGGAGGGTGTGGAGGAGGAGGAGGAGGAGGTGCGGAGTCACCTAGTGCAG	11500 fluorescence intensity (a.u.)
GAGGTGTGTGTTCGTAGAGATGAGTGCGTGCGCGTTGTGACGGAGTCACCTAGTGCAG	9140 fluorescence intensity (a.u.)
CCTACCCCTACCGCTCCTGCCTGCTTCGCCCGCCGCCGCCCGGAGTCACCTAGTGCAG	8340 fluorescence intensity (a.u.)
TGGTTGGTTTGTTGGGTTCTTTTCCTTTTTTTTGTTTCTTCGGAGTCACCTAGTGCAG	26700 fluorescence intensity (a.u.)
ACGGCCAGGCAAGCAAGCAAACGCCGCGGCTACCAATACCCGGAGTCACCTAGTGCAG	39600 fluorescence intensity (a.u.)
CGTGGTAATTTTTATTGGTAAGTGGTGGTGAAGTGGGTGACGGAGTCACCTAGTGCAG	8300 fluorescence intensity (a.u.)
TGTCCTTTGTTGTGGTGTGGTGGTGGGCATCTGGACCGTTCGGAGTCACCTAGTGCAG	29700 fluorescence intensity (a.u.)
TTCTTCATTATCTCTATTTGTGGTGCTATTGGTTTATTTTCGGAGTCACCTAGTGCAG	8980 fluorescence intensity (a.u.)
AAGATTCTTCTCTTCGTCGACGACCCGGCCTCTCGCTCTCCGGAGTCACCTAGTGCAG	9630 fluorescence intensity (a.u.)
GCGTCGCCTGCCGCCTCCGCTTCCGCTCCACTCCGCTTCGCGGAGTCACCTAGTGCAG	12000 fluorescence intensity (a.u.)
TTAATACTTACTACTTGTCTGCTTTGAGTTTTTTGTTTAACGGAGTCACCTAGTGCAG	9060 fluorescence intensity (a.u.)

Sequence	binding signal
AATTTGGTGGGGTCGGGGTGGGTGCTTTAACTGGGGAGATCGGAGTCACCTAGTGCAG	24500 fluorescence intensity (a.u.)
GTCTCCATTGCACCCACGTTGGATCCGCCCTTGCACATGGCGGAGTCACCTAGTGCAG	8470 fluorescence intensity (a.u.)
CGCAGTCCGAAGTTGATTTTTTTTTTTTTTACGGAGTACTCGGAGTCACCTAGTGCAG	8250 fluorescence intensity (a.u.)
GTTCCTGATATGTTTTTTTGTTGGTTGCAGGATGGCAAGACGGAGTCACCTAGTGCAG	8880 fluorescence intensity (a.u.)
TTATTTCCGCAAATCGTTCGCTATCCGGTATATTTTTGCACGGAGTCACCTAGTGCAG	17300 fluorescence intensity (a.u.)
CGCTGCTTTTGCTGCTGCTGTTGATGATGCATCCCATTCCCGGAGTCACCTAGTGCAG	9140 fluorescence intensity (a.u.)
CATGTCCAACTTTAATTGTTCGTCTTTTTTTTGAAAAAACCGGAGTCACCTAGTGCAG	8630 fluorescence intensity (a.u.)
GATGTGCCCTTTATTCACAACATTTAACAATTGTTACTTGCGGAGTCACCTAGTGCAG	8520 fluorescence intensity (a.u.)
ATCCAAGCCGTCCATCTTCACCCGTCACTGTCACTCGCCACGGAGTCACCTAGTGCAG	16900 fluorescence intensity (a.u.)
TTTCGAAATGTTTGACACTGTTGACTTTTTAGCACATGTTCGGAGTCACCTAGTGCAG	14200 fluorescence intensity (a.u.)
TCTTTTTTCTCTTCTTCTTCTCCTCCATTCCATTCCATTTCGGAGTCACCTAGTGCAG	8930 fluorescence intensity (a.u.)
TGTTCGCGTCCATCGTTGACTTTTTCAACGCCATGCACGCCGGAGTCACCTAGTGCAG	30900 fluorescence intensity (a.u.)
TTGCCGTACAATCTTGATTTGGAGATCTTCCTGGCCAACACGGAGTCACCTAGTGCAG	9120 fluorescence intensity (a.u.)
GGAGGGTGGGGTAGGAGAGGATGCGGCGGGCGCCATGGCTCGGAGTCACCTAGTGCAG	8590 fluorescence intensity (a.u.)
ATCTTTGACGTCGTTGACTTTTAAAAAAATGTTTGACCGTCGGAGTCACCTAGTGCAG	22300 fluorescence intensity (a.u.)
ATTTTGATTTTTGCAATCACCACCCCGCGCGGCGCAAACACGGAGTCACCTAGTGCAG	8880 fluorescence intensity (a.u.)
TCCTACCTACAGCTATAGCTGCGTGCCGGGGTTGGGGCTGCGGAGTCACCTAGTGCAG	8750 fluorescence intensity (a.u.)
GTCACCATCAAAATAGCTTCATATCTTCCCTGGAAATTTTCGGAGTCACCTAGTGCAG	8160 fluorescence intensity (a.u.)
TTCTCCCTTTATTTTTGTTTATATAATTTCCAGATCAAAGCGGAGTCACCTAGTGCAG	8890 fluorescence intensity (a.u.)
ACATGGGAATTTTGGTGGGATGGGGATGGGGAATTGACCTCGGAGTCACCTAGTGCAG	14100 fluorescence intensity (a.u.)
